Measured values: PubChem BioAssay (NCI)
Several values for one entry are separate records, joined by “and”; a condition that tells them apart may be missing. Equal entries are not always repeated. Compounds without any hit were thinned out: in the full panel of roughly 83,000, 20% have a hit.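 How to read the values: 0–100, growth inhibition (40 = 60% inhibited); 0, no net growth; -100 to 0, cell death (-40 = 40% of starting cells died; -100 = all dead).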 A number with no mark means an inactive call. Activity calls are given as the source filed them.

These compounds were tested on M14 melanoma (assay: NCI-60 one-dose screen, 48 h (100 = growth as untreated, 0 = no growth, -100 = all killed)). Conditions: 10 µM.
Experimental: Growth inhibition of the M14 human tumor cell line is measured as a screen for anti-cancer activity. Cells are grown in 96 well plates and exposed to the test compound for 48 hours. Compounds are tested at a single concentration, which is 10^-5 M for most compounds. The reported endpoint is percent growth (GI% or GIPRCNT), where numbers from 0 - 100% represent growth inhibition, and numbers from -100% - 0 represent cell death. For example, a value of 40 represents 60% growth inhibition. A value of 0 means no net growth occurred over the course of the experiment. A value of -40 indicates 40% of cells at the beginning of the experiment died by the end of the experiment. A value of -100 means all cells are dead at the end of the experiment.
NCI-60 Human Tumor Cell Lines Screen was performed using the standard one-dose NCI protocol, which is described in more detail at https://dtp.cancer.gov/discovery_development/nci-60/default.htm.
Compounds with GIPRCNT values below 10 were considered active. Activity score was based on GIPRCNT using the following formula: […]
Score is 0 for GIPRCNT values of 100 or above, 50 for GIPRCNT values of 0, and 100 for GIPRCNT values of -100.

Row | Compound | growth
1 | COc1cc(C(C)(C)C)cc(OC)c1C(O)(c1c(OC)cc(C(C)(C)C)cc1OC)c1c(OC)cc(C(C)(C)C)cc1OC | -94.6% (active)
2 | S=c1[nH]nc(Cc2ccccc2)c(=S)[nH]1 | 101%
3 | CCCCCCCCCCCCCCCCCN | 104%
4 | O=c1[nH]cc(F)c(=O)[nH]1 | 64% and 28.9%
5 | N#C/C(=C1C=C/C(=N\O)C(Cl)=C\1)c1ccccc1 | 46%
6 | Cc1cc(NCCCN(C)C)c2ccc3c(ccc4c(NCCCN(C)C)cc(C)nc43)c2n1 | -82.9% (active)
7 | Cc1cnc(/C=N\NC(N)=S)c2cccc(N)c12 | -24.7% (active)
8 | O=C(/C(=C/c1ccccc1)CBr)c1ccccc1 | 65.8%
9 | BrC/C=C/C[P+](c1ccccc1)(c1ccccc1)c1ccccc1 | 49.9%
10 | Nc1ccc2cc(Br)c3ccccc3c2c1 | 78.5%
11 | CN(C)CCC(=O)c1c[nH]c2ccccc12 | 101%

Same assay, conditions: 50 µM

Row | Compound | growth [%]
12 | O=c1[nH]cc(F)c(=O)[nH]1 | 42.4
